Here are results for 104 molecules from ChEMBL document CHEMBL3988442, “University of Dundee, Small-Polar-MMV Screening Library” (2021).

The campaign covered roughly 48,000 compounds. About 13,000 (27%) showed an effect of 50% or more. Some of the results follow.

For the assay, the system named is Wolbachia pipientis. Briefly: Anti-Wolbachia Cell-Based Screen. The assay is classed as functional. The settings on record: 5 µM. Also on record: scale not given: in the data most compounds retested in dose-response had high values.
With `Cc1cc(CNC(=O)NCC(O)c2cccc(F)c2)no1` (centres undefined), the “Percent Effect” value is -1.718%.
Take `Cc1nc(NCCN2CCCC2=O)cc(C2CN(C)CCO2)n1` (centres undefined): the “Percent Effect” value worked out at 121.4%.
With `Cc1cc(C)c2c(c1)NC(=O)C2CC(=O)O` (centres undefined), the “Percent Effect” value is 18.62%.
Regarding `Cl.Cl.O=C(CN1CCN(CC(O)C2CC2)CC1)NCc1ccc(F)cc1` (centres undefined), the “Percent Effect” value is given as 3.1%.
On to `Cc1nc(-c2cn(CCN)nn2)n(-c2ccc(C(F)(F)F)cc2)n1`, for which the “Percent Effect” value is reported as -70.01%.
`O=C(COCc1nc(-c2ccncc2)no1)N1CCCCCC1`: the “Percent Effect” value is -13.27%.
`CC(C)N1CCC(Cc2cc(-c3cccc(C(=O)O)c3)ncn2)CC1`: the “Percent Effect” value stood at 121.9%.
On to `CN1C(=O)CCC12CCCN(C(=O)c1ccncc1F)C2.O=C(O)C(F)(F)F` (centres undefined), for which the “Percent Effect” value is listed as 113.9%.
For `CCc1nc(C)cn1C(=O)Nc1ccc(C)cc1` the value was 109.3%.
With `O=C1CN(c2ccc(CNc3cncc(-n4cccn4)n3)cc2)CCN1`, the “Percent Effect” value is given as 17.5%.
For the molecule `Cn1cnnc1CNC(=O)Nc1ccc(OC2CCC2)c(F)c1`, the “Percent Effect” value is 19.99%.
As to `O=C(O)CCNC(=O)Cc1csc(-c2cccc(Cl)c2)n1`, the “Percent Effect” value was 119%.
In the case of `Cc1cc(NCC(C)C)ccc1C(=O)N(C)C`, the “Percent Effect” value stood at -5.944%.
For the molecule `CN(C)CCN(C)c1cc(N2CCN(c3ccccn3)CC2)ncn1`, the “Percent Effect” value came to 127.7%.
Consider `Cc1ncnc(NCc2cc3n(n2)CCCN(S(C)(=O)=O)C3)c1C`, for which the “Percent Effect” value is listed as 3.244%.
Consider `CC(=O)N1CCN(c2ccccc2CNc2cc(F)cc(F)c2)CC1`, for which the “Percent Effect” value is 2.493%.
On to `O=C(Nc1ccccc1)C1CN(C(=O)c2cccs2)CC12CCOCC2` (centres undefined), for which the “Percent Effect” value is recorded as -0.3117%.
With `CC(C)N1CCC(c2cnc(-c3cn[nH]c3)cn2)CC1`, the “Percent Effect” value was found to be 107.4%.
On to `CC(=O)NC[C@]1(O)CCN(C(=O)c2ccc(F)c(Cl)c2)C[C@H]1O`, for which the “Percent Effect” value came to 117.5%.
On to `Cc1n[nH]c(C)c1CCN(C)C(=O)C(c1cccnc1)N1CCOCC1` (centres undefined), for which the “Percent Effect” value is 1.239%.
As to `CN(C)C(CNC(=O)c1nc(N2CCOCC2)ncc1Cl)c1ccco1` (centres undefined), the “Percent Effect” value was -7.125%.
Take `COCc1ncn(Cc2nc(-c3ccco3)oc2C)n1`: the “Percent Effect” value is recorded as -24.79%.
With `Cc1ccc(-c2cc(CNc3ncnc4c3CCNCC4)no2)cc1`, the “Percent Effect” value was found to be 96.68%.
In the case of `CC(C)Oc1ncccc1CNC(=O)c1ccco1`, the “Percent Effect” value is 7.44%.
As to `Cc1cc(C)cc(N(CCC#N)C(=O)CN2CCCC2c2cccs2)c1` (centres undefined), the “Percent Effect” value is reported as -27.93%.
With `Cn1cc(C(NCCc2ccccn2)c2cccc(F)c2)cn1` (centres undefined), the “Percent Effect” value was determined as -5.902%.
As for `CC(=O)N1CCC(c2nn(C)c(=O)n2-c2ccccc2)CC1`, the “Percent Effect” value is on record as -1.019%.
Turning to `Cc1noc([C@H]2C[C@H]3OCC[C@H]3N(Cc3scnc3C)C2)n1.O=C(O)C(F)(F)F.O=C(O)C(F)(F)F`, the “Percent Effect” value is given as -0.107%.
Take `COc1ncc(NS(=O)(=O)c2ccc(F)cc2F)cn1`: the “Percent Effect” value is on record as 7.047%.
On to `Cc1n[nH]c(C2CN(C(=O)c3cc(C)sc3C)CCO2)n1` (centres undefined), for which the “Percent Effect” value was -9.628%.
For `CCC(C(=O)NCc1noc(Cc2cccs2)n1)n1cccn1` (centres undefined) the value was -1.383%; for `COc1coc(CN2CCCC(CCc3c(F)cccc3F)C2)cc1=O` (centres undefined), 17.04%.
`CC(C)c1nnc2n1CCN(C(=O)c1ccc(CN(C)C)cc1)C2`: the “Percent Effect” value turned out to be -8.921%.
With `Cc1ccc(NC(=O)N2CCOC(C)C2)cc1Cl` (centres undefined) the figure was 8.105%; with `CC(C1CCN(Cc2cnc(-c3cccs3)nc2)CC1)N(C)C` (centres undefined), 1.758%; with `Cc1cc(NC(=O)NCC(C(C)C)N2CCOCC2)n(C)n1` (centres undefined), 115.8%.
Take `COc1ccc(F)cc1-c1ccccc1CC1(C(=O)O)CCOCC1`: the “Percent Effect” value is 118.1%.
For `Cc1ccc(OCC(=O)NC2(C#N)CCSCC2)cc1C` the value was -7.391%; for `CCCc1cc(NC2CCN(Cc3ccccn3)CC2)n2nccc2n1`, 4.154%; for `CS(=O)(=O)N1CCc2ccc(=O)n(CCN3CCCC3)c2CC1.O=C(O)C(F)(F)F`, 96.15%.
For `CC(C)(NC(=O)c1scnc1Cl)c1ccccc1` the value was -10.08%; for `Cn1nnc2c1CCN(Cc1ccccn1)C2COCc1ccccc1.O=C(O)C(F)(F)F.O=C(O)C(F)(F)F` (centres undefined), -46.38%; for `Cc1nc(C)n(CC2CCCCN2CC(=O)Nc2cc(C)on2)n1` (centres undefined), 106.4%.
Take `O=C(c1cccnc1)N1C[C@@H]2CN(CCN3CCCC3)C(=O)[C@@H]2C1`: the “Percent Effect” value is -1.372%.
`CC(Cn1cccn1)NCCS(=O)(=O)c1ccc(Cl)cc1` (centres undefined): the “Percent Effect” value is reported as 2.973%.
Regarding `CCCN(CC)C(=O)c1cc2c(c3ccccc3n2C)n1C(=O)N(C)C`, the “Percent Effect” value was -10.54%.
On to `CC(=O)NCC1CCN(C(=O)NCc2ccc3c(c2)OCCO3)CC1`, for which the “Percent Effect” value stood at -6.191%.
`CC(=O)NCC(=O)N1CCN(Cc2cccnc2)c2ncccc2C1`: the “Percent Effect” value came to -23.25%.
As to `Cc1cc2c(cc1Cl)C=CC1(CCN(C(=O)N3CCOCC3)CC1)O2`, the “Percent Effect” value is reported as 95%.
Turning to `O=C1NC2(CCN(C(=O)Cc3ccsc3)CC2)CC1c1ccncc1` (centres undefined), the “Percent Effect” value is reported as -1.55%.
With `Cc1ccc(C#N)c(N2CCC3(CCC(=O)N(CC(N)=O)C3)CC2)n1` the figure was -13.92%.
As to `COc1ccccc1N1CCCC(Nc2ncccn2)C1=O` (centres undefined), the “Percent Effect” value is -13.39%.
`c1cnnc(N[C@@H]2CC[C@@H]3CN(Cc4ccc5cc[nH]c5c4)C[C@@H]32)c1`: the “Percent Effect” value turned out to be 79.05%.
As for `CC(C)(O)CSCCNC(=O)c1cc(F)ccc1F`, the “Percent Effect” value was 5.192%.
In the case of `CC(C)NS(=O)(=O)c1cc(C(=O)O)cc(-c2ccccc2CN(C)C)c1`, the “Percent Effect” value was 9.283%.
`CN(CCC(=O)NC1CC1)Cc1ccc(Cl)s1`: the “Percent Effect” value turned out to be -12.79%.
For `CCc1noc(CCCC(=O)Nc2cc(C(F)(F)F)c[nH]c2=O)n1`, the “Percent Effect” value was 7.764%.
For the molecule `CCc1nc(C2CCCN2Cc2nc3ccccc3o2)no1` (centres undefined), the “Percent Effect” value stood at -3.272%.
With `CCC(C)(NCC(=O)Nc1nc(C)cs1)c1nc(C)cs1` (centres undefined), the “Percent Effect” value is on record as -9.944%.
As to `Cc1nn(C)c(N(C)C)c1CNC1CCc2cc(F)ccc21.Cl` (centres undefined), the “Percent Effect” value amounted to 58.09%.
For `CCn1cc(CN2CCC(c3nnc(CN(C)C)n3CC)CC2)cn1`, the “Percent Effect” value is recorded as -1.722%.
`CN1CCCn2c(nc(CNC(=O)c3nccn3C)cc2=O)C1.O=C(O)C(F)(F)F.O=C(O)C(F)(F)F`: the “Percent Effect” value is -10.78%.
In the case of `COc1cccc(-c2n[nH]cc2-c2nc(CN3CCCC3)no2)c1`, the “Percent Effect” value was determined as -0.8918%.
On to `c1ccc(OCCNC2CCN(c3ncccn3)CC2)cc1`, for which the “Percent Effect” value is listed as -7.109%.
For the molecule `CC(C)(C)CN1CCC(c2nccnc2Nc2cnccn2)CC1`, the “Percent Effect” value was determined as 104.1%.
For the molecule `CNc1cncc(C2CCCN(S(C)(=O)=O)C2)n1` (centres undefined), the “Percent Effect” value is -7.969%.
`Cc1cnn(C2CCCN(C(=O)c3ccc(N(C)C)nn3)C2)c1` (centres undefined): the “Percent Effect” value was -2.152%.
With `Cc1ccc(N2CCCC3(CCN(C(=O)CC(F)(F)F)C3)C2)nn1` (centres undefined), the “Percent Effect” value was found to be -9.607%.
On to `O=C(CCc1ccncc1)NCCOc1ncc(Cl)cc1Cl`, for which the “Percent Effect” value is recorded as -8.284%.
For `CCNC(=O)N1CCC(OC)c2ccccc2N(CC(=O)NC)C(=O)C1` (centres undefined) the value was 67.66%.
As to `CCc1ccsc1C(=O)NC(Cc1ccccc1)C(N)=O` (centres undefined), the “Percent Effect” value is 1.098%.
In the case of `CCN(CC)C(CNC(=O)c1ccc(S(C)(=O)=O)cc1)c1ccco1` (centres undefined), the “Percent Effect” value was 12.65%.
For the molecule `COc1ccc(Cl)cc1CNCCCn1ccnc1`, the “Percent Effect” value worked out at 10.95%.
With `Cc1cc(N2CCN(C(=O)CCc3scnc3C)CC2)cc(C)n1` the figure was 13.55%; with `CN(C)C(=O)N1C[C@@H]2CC[C@H](C1)N(Cc1ccc3nsnc3c1)C2`, -1.823%.
`CC(C)c1nnc(NC(=O)N(C)Cc2ccc(C(N)=O)cc2)s1`: the “Percent Effect” value is 102.8%.
With `COc1c(C2CCCN2C(=O)c2cccnc2N(C)C)c(C)nn1C` (centres undefined), the “Percent Effect” value stood at 107.7%.
As for `O=C(NCC(F)(F)C(F)F)c1cccnc1`, the “Percent Effect” value is -7.591%.
As for `CCOCC(=O)N1C[C@@H]2COC[C@H](c3nc(C)no3)[C@@H]2C1`, the “Percent Effect” value is listed as 1.076%.
Turning to `Cn1nc(C2CCN(C(=O)c3cnccn3)C2)cc1CCO` (centres undefined), the “Percent Effect” value is 76.91%.
With `CC(C)COc1cncc(NCc2nnc3ccccn23)n1` the figure was -11.09%; with `CC1c2ncc(COc3cccnc3)n2CCN1C(=O)Cc1ccco1.O=C(O)C(F)(F)F` (centres undefined), 6.97%; with `O=C(CC1CC1)N[C@@H]1CN(C(=O)c2cccs2)C[C@@H]2CCCO[C@@H]21`, 73.18%.
Turning to `CC(C)(C)C(=O)NC(c1nccs1)C1CCN(CC2CCCCC2)CC1.Cl` (centres undefined), the “Percent Effect” value came to 130.3%.
As for `O=S(=O)(C1CC1)N1CC[C@]2(C[C@@H](OCC3CCOCC3)CO2)C1`, the “Percent Effect” value was found to be -13.41%.
On to `CCc1nc(C2CCCN2CCc2ccccn2)no1` (centres undefined), for which the “Percent Effect” value was 17.85%.
With `Cc1cc(Cl)ccc1C(=O)N1C[C@H](C2CC2)[C@@H](N)C1` the figure was -41.17%; with `CN(CC(N)=O)Cc1c(Cl)ccc2cccnc12`, 1.669%; with `O=C(NC[C@H]1COCc2nc3cc(F)ccc3n21)c1cccnc1`, -2.363%.
As for `CC1c2ncc(Cn3cccn3)n2CCN1Cc1cccnc1.O=C(O)C(F)(F)F.O=C(O)C(F)(F)F` (centres undefined), the “Percent Effect” value is listed as 97.64%.
For `C[C@@H]1CN(C(=O)CCc2cnn(C)c2)C[C@@]1(O)C1CCC1`, the “Percent Effect” value turned out to be -2.131%.
For the molecule `CN1CCN(CC2(O)CCCN(C(=O)Cc3cccc(O)c3)CC2)CC1` (centres undefined), the “Percent Effect” value is 188.6%.
With `Cn1cc(CN2CCCN(CCCc3ccccc3)CC2)cn1` the figure was 4.066%; with `O=C(O)C(F)(F)F.O=C(O)C(F)(F)F.c1csc(CN2CCC3(CC2)CCN(CC2CCOCC2)C3)n1`, -8.285%.
Regarding `CS(=O)(=O)CCCNC1(c2cccc(F)c2)CC1`, the “Percent Effect” value was 13.79%.
For `Cc1nn(C)c(C)c1-c1cnc(CC2CCNCC2)cn1` the value was 154.2%.
As for `CN(C)S(=O)(=O)N1C[C@@H]2CC[C@H](C1)N(Cc1ccc3c(c1)OCCO3)C2`, the “Percent Effect” value stood at 2.095%.
With `CCN(CC)Cc1ccc(C(=O)NC2CCc3ccccc32)o1` (centres undefined) the figure was -6.624%; with `c1csc(-c2noc(C3CCCOC3)n2)c1` (centres undefined), -23.77%.
As to `CCn1nnc2c1C(COCC(=O)N(C)C)CN(Cc1ccoc1)C2` (centres undefined), the “Percent Effect” value turned out to be 95.43%.
For `CCCN(Cc1nccn1C)C(=O)C(CC)Nc1cccc(OC)c1` (centres undefined) the value was -30.45%.
For `COCCN1CCC(NCc2cccc(C)c2)C1` (centres undefined), the “Percent Effect” value stood at 89.68%.
For `Br.Cc1ccccc1OC1CCN(CC(=O)Nc2ccn(C)n2)CC1` the value was 95.2%; for `Cn1cc(-c2csc(N3CCCCCC3)n2)cn1`, -2.114%.
